Assay outcomes as filed in PubChem.
Only some compounds are listed: those with a hit (about 4.8% of all), similar ones and a draw of the others.
SMARCA2 act: SMARCA2 (BRM) function activators, primary screen, cell-based, luminescence, high throughput; MG213 cells, MMTV-luciferase reporter, dexamethasone, overnight; activation, % at 9.1 µM; 370,000 compounds, 1% hits; AID 652017, 2013; in the data active = activation above about 7.8%
hgDAF-12 ag: H. glycines DAF-12 receptor agonists, primary screen, cell-based, luminescence, HEK293, GAL4 fusion, UAS-luciferase | Nuclear hormone receptor DAF-12 (Heterodera glycines), GAL4 fusion | HEK293 GAL4-hgDAF12 UAS-luciferase reporter, agonist luminescence; normalized to butyrate control | activation, % at 6.8 µM | 370,000 compounds, 1.8% hits;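 active = activation above a cutoff set at the mean of all screened compounds plus 3 SD, cut at about 10% in these data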
DAX1 inh-1: DAX1 (NR0B1) inhibitors on StAR promoter, primary screen, cell-based, luminescence, SF-1 (NR5A1), full-length DAX-1; AID 652010, 2013; inhibition, % at 6.8 µM; 370,000 compounds, 1.1% hits; HEK293T StAR-luciferase reporter, SF-1/DAX-1 repression relief;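 active = inhibition above the mean over all tested compounds plus 3 SD, cut at about 3.6% in these data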;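 also: higher inhibition means more luminescence from relief of DAX-1 repression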
hcDAF-12 act: H. contortus DAF-12 nuclear receptor activators, primary screen, cell-based, luminescence, HEK293, lit1-tk-luc reporter; activation, % at 6.8 µM; HEK293 hcDAF-12 lit1-tk-luc reporter; 0% DMSO, 100% Δ7-dafachronic acid; 370,000 compounds, 1.4% hits;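 active = activation above the mean of all tested compounds plus 3 SD, cut at about 5.5% in these data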
ssDAF-12 act: S. stercoralis DAF-12 nuclear receptor activators, primary screen, cell-based, luminescence, HEK293, GRIP1 co-expression, lit1-tk-luc | Nuclear hormone receptor DAF-12 (Strongyloides stercoralis) | HEK293 ssDAF-12/GRIP1 lit1-tk-luc reporter; % of 3 µM dafachronic acid response | activation, % at 6.8 µM | 370,000 compounds, 1% hits | AID 652126, 2013;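 active = activation above the mean over all tested compounds plus 3 SD, cut at about 0.9% in these data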
DAX1 inh-2: DAX1 (NR0B1) inhibitors, primary screen, cell-based, HEK293, Gal4-DAX1, luciferase luminescence | AID 504766, 2011 | 340,000 compounds, 0.99% hits | Nuclear receptor subfamily 0 group B member 1 (Homo sapiens), P51843 | HEK293 Gal4-DAX1 luciferase reporter | inhibition, % at 6.75 µM;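 active = inhibition above the mean over all tested compounds plus 3 SD, cut at about 4.2% in these data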;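 also: inhibition shows as a rise in luminescence from relieved DAX1 repression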
DAX1 conf: DAX1 (NR0B1) inhibitors relieving SF-1 repression, confirmation, cell-based, luminescence, HEK293T, full-length DAX-1, SF-1 activated StAR promoter; shares compounds with DAX1 inh-1; HEK293T StAR-promoter luciferase reporter, SF-1/DAX-1 repression; inhibition, % at 6.8 µM; 2,400 compounds, 87% hits; AID 652134, 2013;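 active = inhibition above the average of every tested compound plus 3 SD, cut at about 3.8% in these data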
Target sequence (P51843 whole entry, looked up): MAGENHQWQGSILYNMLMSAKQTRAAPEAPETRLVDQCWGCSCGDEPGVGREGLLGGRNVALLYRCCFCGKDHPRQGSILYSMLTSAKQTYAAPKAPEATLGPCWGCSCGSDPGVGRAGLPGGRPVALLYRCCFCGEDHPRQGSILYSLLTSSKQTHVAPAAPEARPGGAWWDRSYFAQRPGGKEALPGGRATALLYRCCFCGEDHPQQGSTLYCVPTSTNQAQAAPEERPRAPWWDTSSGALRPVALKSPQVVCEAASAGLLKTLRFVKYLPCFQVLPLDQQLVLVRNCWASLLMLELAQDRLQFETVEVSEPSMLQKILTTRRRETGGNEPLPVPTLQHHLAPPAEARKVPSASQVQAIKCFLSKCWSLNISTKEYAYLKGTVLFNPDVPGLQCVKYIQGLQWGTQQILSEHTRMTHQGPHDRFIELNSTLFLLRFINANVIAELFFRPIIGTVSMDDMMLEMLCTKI
SF1 AF2mut Luc: StAR reporter signal changes without DAX1, counter-screen for DAX1 inhibitor project, cell-based, luminescence, AF-2 mutant SF-1, transactivation. inhibition, % at 6.8 µM. AID 652136, 2013. shares compounds with DAX1 inh-1. 2,400 compounds, 78% hits. HEK293 StAR-luciferase, SF-1 AF2 mutant;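 active = inhibition above the mean of all tested compounds plus 3 SD, cut at about 3% in these data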
SMARCA2 conf: SMARCA2 (BRM) function activators, confirmation, cell-based, luminescence, triplicate; shares compounds with SMARCA2 act; MG213 cells, MMTV-luciferase with dexamethasone, overnight; MG213 cells expressing E1A, Rb sequestered; DMSO wells 0%, reference activator 100%; activation, % at 9.1 µM; 3,500 compounds, 30% hits;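 active = activation above its plate's cutoff, the mean activation of tested wells plus 3 SD, cut at about 7.9% in these data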
VP16 Luc act: GAL4-VP16 luciferase reporter activation, counter-screen for SMARCA2 (BRM) activator project, cell-based, pG5luc, luminescence, high throughput; shares compounds with SMARCA2 act; HEK293 GAL4-VP16 pG5luc reporter; scaled: DMSO wells 0%, SAHA wells 100%; activation, % at 9.1 µM; 3,500 compounds, 41% hits; AID 686939, 2013;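 active = activation above the solvent-only control well mean plus 3 SD, averaged across control plates, cut at about 5.2% in these data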
LXR ag: LXR agonists, Gal4 luciferase reporter, confirmation, counter-screen for hcDAF-12 agonist project, cell-based, luminescence, HEK293, H. contortus campaign | shares compounds with hcDAF-12 act | HEK293 Gal4-LXR tk-luc reporter, 24 h; normalized: DMSO 0%, positive control 100% | activation, % at 6.8 µM | 3,400 tested, under 10 active | AID 743027, 2013;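 active = mean percent activation of the reporter above a cutoff set as the average over tested compounds plus their standard deviation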
hcDAF12 ag: H. contortus DAF-12 receptor agonists, confirmation, cell-based, luminescence, HEK293, lit1-tk-luc, triplicate. shares compounds with hcDAF-12 act. HEK293 hcDAF-12 lit1-tk-luc reporter; % of Δ7-dafachronic acid response. activation, % at 6.8 µM. 3,400 compounds, 61% hits. AID 743032, 2013;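 active = mean activation across triplicate tests above the threshold derived from the earlier primary screen, cut at about 5.5% in these data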
hgDAF12 conf: H. glycines DAF-12 receptor agonists, confirmation, cell-based, luminescence, HEK293, GAL4-LBD fusion; activation, % at 6.8 µM; 3,300 compounds, 80% hits; AID 743050, 2013; HEK293 GAL4-hgDAF12 luciferase reporter, agonist mode; percent of butyrate response; shares compounds with hgDAF-12 ag;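 active = mean activation over triplicate wells above the hit cutoff derived from the earlier primary screen, cut at about 11% in these data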
LXR ag 2: LXR agonists, Gal4 luciferase reporter, confirmation, counter-screen for hgDAF-12 agonist project, cell-based, luminescence, HEK293, H. glycines campaign | shares compounds with hgDAF-12 ag | 24 h | activation, % at 6.8 µM | 3,300 tested, under 10 active;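 active = mean activation of the triplicate above a set limit carried over from the primary screen, none filed active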
Hits are given with their value; - = inactive; . = no result given.

SMILES	SMARCA2 act	hgDAF-12 ag	DAX1 inh-1	hcDAF-12 act	ssDAF-12 act	DAX1 inh-2	DAX1 conf	SF1 AF2mut Luc	hgDAF12 conf	LXR ag 2	others
C[C@H]1[C@@H](OC(=O)Nc2cccc(Cl)c2)CC[C@@]23CCCN2C(=O)CCC[C@@H]13	.	-	.	-	-	.	.	.	.	.
CCCCN1C(C)=CC(=C2C(=O)c3ccccc3C2=O)C=C1C	-	22.1	6.7	7.5	-	-	6.1	-	11.6	-	LXR ag=-;hcDAF12 ag=10.6
COc1cc(SC)ccc1C(=O)Nc1ccc2c(c1)OCO2	-	19.9	7.8	8.9	1.4	9.4	9.7	6.2	16.1	-	LXR ag=-;hcDAF12 ag=6.3
COc1ccc2c(c1OC)C(=O)N(c1cccc(C(F)(F)F)c1)C2	8.5	19.2	5.1	5.7	-	-	13.0	4.4	14.8	-	SMARCA2 conf=-;VP16 Luc act=8.9
NC(=O)C1CC(=O)N(c2ccc(OCc3ccc(Cl)c(Cl)c3)cc2)C1 (configuration not stated)	-	25	10	5.8	-	4.5	15	9.3	16	-
CCn1c2ccccc2c2cc(NC(=O)COC(=O)c3cc(F)cc(F)c3)ccc21	-	-	-	-	-	.	.	.	.	.
